The entries come from a sample that favours hits as a whole.
Pf Dd2 growth: inhibitors of Plasmodium falciparum Dd2 growth | P. falciparum Dd2 growth, SYBR Green, 72 h | Potency, µM (highest dose often 28.9 µM), without a hit: at the top dose activity, negative = inhibition, usual class: inhibitors | 120,000 tested, 4.3% active | AID 1347417; active means well fitted inhibition curve with a large enough effect;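 further: plate controls were DMSO vehicle for no effect and reference drug for full effect; nearly all actives have a fitted effect of over 65% in size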
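Infected erythrocytes (Dd2, 0.3% parasitemia, 2.5% hematocrit final) are added to compound in RPMI-1640/Albumax II medium, grown 72 h at 37C in low oxygen, then lysed with saponin/Triton-X containing SYBR Green and read by fluorescence.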
Active calls of the source: *; [ ] = dose if it differs, or a comment. Potency means the concentration at half of the fitted maximal effect.

How did CC(=O)Nc1ccc(S(=O)(=O)N2C[C@@H]3C[C@H](C2)c2c(-c4cccs4)ccc(=O)n2C3)cc1 do in these assays?
Pf Dd2 growth: -22%

What do the screens show for `O=C(c1ccc(F)c(Cl)c1)N1CCC2(CC1)CN(c1ccccc1)C2=O`?
Pf Dd2 growth: -24%

Results for Cc1cc(CNC(=O)[C@@H]2CCC[C@@H](NCc3cccnc3)CN(C)C(=O)C2)no1 ?
Pf Dd2 growth: -21%[44.1 µM]

What do the screens show for `Cc1ccc(S(=O)(=O)N[C@H]2CC(C)(C)[C@@H]3C[C@@](C)(O)CC[C@]23CCC(=O)NCCc2c[nH]c3ccccc23)cc1`?
Pf Dd2 growth: -15%

What do the screens show for `CC(=O)N[C@@H]1CN(C(=O)C2(c3ccccc3)CC2)C[C@H]1CO`?
Pf Dd2 growth: 21%

Results for COc1cccc(N2C(=O)CSC23C(=O)N(CC(=O)Nc2cc(C)ccc2C)c2ccccc23)c1 (configuration not stated) ?
Pf Dd2 growth: 8.9µM*

How did CCn1cnnc1CC1CCN(C(=O)NC)C1 (configuration not stated) do in these assays?
Pf Dd2 growth: 22%

Results for COc1ccc(C2C=C(c3ccccc3)Nc3nc(NC(=O)c4cccc([N+](=O)[O-])c4)nn32)cc1 (configuration not stated) ?
Pf Dd2 growth: 8.9µM*

What do the screens show for `O=C(C1CC1)N1CCCCCCn2c(nnc2-c2ccc(F)cc2)CC1`?
Pf Dd2 growth: -15%

Results for CC(C)c1ccc(C(=O)N2CCC(N3C(=O)CCC3C(=O)NCc3ccccc3)CC2)cc1 (configuration not stated) ?
Pf Dd2 growth: -22%

What do the screens show for `COc1ccc(C(=O)N[C@H]2C[C@@H](c3nc(-c4ccccc4)no3)N(C)C2)cc1`?
Pf Dd2 growth: inactive

How did COc1ccc(N2CC3CCC(C2)N3C(C)=O)cc1 do in these assays?
Pf Dd2 growth: -11%[44.1 µM]

How did COc1ccc(CNC(=O)c2cc(-c3ccc(OC)cc3)nc3n[nH]c(-c4cccc([N+](=O)[O-])c4)c23)cc1 do in these assays?
Pf Dd2 growth: -9%

How did Cc1ccc(-n2ncc(C(=O)N3CCN(c4cccc(C)c4)C(C)C3)c2C2CCN(C(=O)OC(C)(C)C)CC2)cc1 (configuration not stated) do in these assays?
Pf Dd2 growth: 4.5µM*

What do the screens show for `CCOc1ccccc1CNCc1cccn1-c1nnc(N2CCN(c3ccccc3)CC2)s1`?
Pf Dd2 growth: 7.1µM*

What do the screens show for `O=C(Cn1c(-c2cccs2)cc2cc(F)ccc21)NCCCN1CCN(c2ccccc2F)CC1`?
Pf Dd2 growth: 8.9µM*

What do the screens show for `O=C(NCC1CCOCC1)Nc1cc(F)cc(F)c1`?
Pf Dd2 growth: -24%

What do the screens show for `COc1ccccc1C(=O)N1CCN(Cc2cc(=O)oc3cc(C)ccc23)CC1`?
Pf Dd2 growth: -4%

What do the screens show for `COCCNC(=O)C1CC(c2ccccc2)CN(C(=O)c2ccccc2)C1` (configuration not stated)?
Pf Dd2 growth: -8%

What do the screens show for `Cc1ccc(-c2noc(CCCC(=O)N3CCc4nc5cc(-c6ccccc6)[nH]n5c(=O)c4C3)n2)cc1`?
Pf Dd2 growth: 15%[5.79 µM]

How did COc1ccc(C2C=C(c3ccc(C)cc3)Nc3c(C(=O)Nc4ccccc4)cnn32)cc1 (configuration not stated) do in these assays?
Pf Dd2 growth: 8.9µM*

How did Cc1cccc(-n2ncc3c(N4CCN(c5ccccc5)CC4)ncnc32)c1 do in these assays?
Pf Dd2 growth: 44%

How did CCOc1ccccc1NC(=O)c1c(NC(=O)c2cccc(C)c2)sc2c1CCCC2 do in these assays?
Pf Dd2 growth: 8.9µM*

Results for CC(C)Oc1ccc(C(=O)N2CCN(CCc3ccccn3)CC2)cc1 ?
Pf Dd2 growth: 9%

What do the screens show for `Cc1cccc2[nH]c(CN(C)C(=O)c3ccc(CCC(C)(C)O)cc3)nc12`?
Pf Dd2 growth: -21%

What do the screens show for `Cc1cc(C(=O)N2CCN(c3ccc(F)cc3)CC2)c2c(C)nn(-c3cccc(Cl)c3C)c2n1`?
Pf Dd2 growth: 25%

How did CCOC(=O)c1c(C)oc2nc(C)nc(NCCc3ccc(Cl)cc3)c12 do in these assays?
Pf Dd2 growth: -18%

Results for COc1cccc(CNC(=O)C2CCN(S(=O)(=O)c3c(C)noc3/C=C/c3cccs3)CC2)c1 ?
Pf Dd2 growth: 6.3µM*

Results for COCc1nc2nc(-c3ccccc3)c(-c3ccc(OC)cc3)cc2n1C ?
Pf Dd2 growth: inactive

How did Cc1nc2ccccc2n1CCc1nc2c3ccccc3nc(SCC(=O)Nc3ccc(Br)cc3F)n2n1 do in these assays?
Pf Dd2 growth: inactive

What do the screens show for `O=C(CN1CCCc2nc(C3CC3)ncc2C1=O)NC1CC1`?
Pf Dd2 growth: 38%

How did COc1ccccc1-c1onc(C)c1C(=O)NCc1ccccc1Cl do in these assays?
Pf Dd2 growth: -6%

How did Cc1cc(C)cc(-n2c(SCC(=O)Nc3ccc4c(c3)OCCO4)nc3c([nH]c4ccccc43)c2=O)c1 do in these assays?
Pf Dd2 growth: inactive

Results for O=C1NC2(CCN(Cc3ccc(OC(F)(F)F)cc3)C2)COc2ccccc21 (configuration not stated) ?
Pf Dd2 growth: 9%

What do the screens show for `COc1ccc(CN2C[C@H](O)C[C@H]2c2nc(-c3ccc(C)c(F)c3)no2)cc1`?
Pf Dd2 growth: -6%[44.1 µM]

Results for O=C(c1ccccc1OCC1CCCN(C(=O)c2n[nH]c3ccccc23)C1)N1CCOCC1 (configuration not stated) ?
Pf Dd2 growth: -23%

What do the screens show for `COc1cccc(C(=O)N2CCCC2c2nc(C3CCOCC3)no2)c1` (configuration not stated)?
Pf Dd2 growth: 7%

Results for Cn1cc(-c2cnc3[nH]cc(CC(=O)Nc4ccc(N5CCOCC5)cc4)c3c2)cn1 ?
Pf Dd2 growth: 45%[44.1 µM]

Results for Cc1ccc(C(=O)N2C[C@@H](N)C[C@H]2C(=O)NC(C)C)cc1N1CCNC1=O ?
Pf Dd2 growth: 1%

Results for COc1cc2c(cc1CN1CCC3(CCCNC3)C1)OCCCO2 (configuration not stated) ?
Pf Dd2 growth: -5%

What do the screens show for `Cc1cccc(N2C(=O)C(CC(=O)Nc3cccc(F)c3)N(CCc3ccncc3)C2=O)c1` (configuration not stated)?
Pf Dd2 growth: -18%

How did CCN1CCN(C(=O)Cn2ncc3c4ccccc4n(Cc4c(C)cc(C)cc4C)c3c2=O)CC1 do in these assays?
Pf Dd2 growth: 13µM*

Results for Cn1c(CO[C@H]2CN(Cc3ccc(S(C)(=O)=O)cc3)C[C@H]2F)nc2ccccc21 ?
Pf Dd2 growth: -6%[44.1 µM]

How did COc1ccc(C2C(C(=O)Nc3ccccc3)=C(C)Nc3nc(-c4ccccc4)nn32)c(OC)c1 (configuration not stated) do in these assays?
Pf Dd2 growth: inactive

Results for O=C(NCCN1CCCC1)c1ccc(-c2ccc(N3CCSCC3)nc2)cc1 ?
Pf Dd2 growth: -25%

What do the screens show for `COc1cccc(CC(=O)N2[C@@H]3CC[C@H]2CC(NC(=O)c2ccncc2)C3)c1` (some centres not stated)?
Pf Dd2 growth: -1%

Results for CN(C)c1cc(N2CCCC(NC(=O)c3ccnn3C)C2)ncn1 (configuration not stated) ?
Pf Dd2 growth: 22%[5.79 µM]

Results for CCCn1cc(CN2CCC(CO)(Cc3ccccc3Cl)CC2)c(C)n1 ?
Pf Dd2 growth: inactive

What do the screens show for `COc1ccc(-c2noc(CN(C(=O)C(C)Oc3ccc(C)cc3)C(C)C)n2)cc1` (configuration not stated)?
Pf Dd2 growth: 10µM*

Results for O=C(C1CN(S(=O)(=O)c2cccs2)CC12CCCCC2)N1CCCC1 (configuration not stated) ?
Pf Dd2 growth: inactive
